Measurements: publication PMC4336329 (PLoS ONE, 2015)
In all, about 310,000 compounds went through this assay and about 2,200 (0.71%) showed an effect of 50% or more. The effect is printed as a negative number. The full list was thinned out, with strong results kept by preference.

molecular target: human ether-à-go-go-related gene (hERG) potassium channel (human, UniProt Q12809); assay: primary screen, population patch clamp on CHO cells stably expressing hERG; higher = less effect of the substance
Sequence (Q12809 whole entry, looked up): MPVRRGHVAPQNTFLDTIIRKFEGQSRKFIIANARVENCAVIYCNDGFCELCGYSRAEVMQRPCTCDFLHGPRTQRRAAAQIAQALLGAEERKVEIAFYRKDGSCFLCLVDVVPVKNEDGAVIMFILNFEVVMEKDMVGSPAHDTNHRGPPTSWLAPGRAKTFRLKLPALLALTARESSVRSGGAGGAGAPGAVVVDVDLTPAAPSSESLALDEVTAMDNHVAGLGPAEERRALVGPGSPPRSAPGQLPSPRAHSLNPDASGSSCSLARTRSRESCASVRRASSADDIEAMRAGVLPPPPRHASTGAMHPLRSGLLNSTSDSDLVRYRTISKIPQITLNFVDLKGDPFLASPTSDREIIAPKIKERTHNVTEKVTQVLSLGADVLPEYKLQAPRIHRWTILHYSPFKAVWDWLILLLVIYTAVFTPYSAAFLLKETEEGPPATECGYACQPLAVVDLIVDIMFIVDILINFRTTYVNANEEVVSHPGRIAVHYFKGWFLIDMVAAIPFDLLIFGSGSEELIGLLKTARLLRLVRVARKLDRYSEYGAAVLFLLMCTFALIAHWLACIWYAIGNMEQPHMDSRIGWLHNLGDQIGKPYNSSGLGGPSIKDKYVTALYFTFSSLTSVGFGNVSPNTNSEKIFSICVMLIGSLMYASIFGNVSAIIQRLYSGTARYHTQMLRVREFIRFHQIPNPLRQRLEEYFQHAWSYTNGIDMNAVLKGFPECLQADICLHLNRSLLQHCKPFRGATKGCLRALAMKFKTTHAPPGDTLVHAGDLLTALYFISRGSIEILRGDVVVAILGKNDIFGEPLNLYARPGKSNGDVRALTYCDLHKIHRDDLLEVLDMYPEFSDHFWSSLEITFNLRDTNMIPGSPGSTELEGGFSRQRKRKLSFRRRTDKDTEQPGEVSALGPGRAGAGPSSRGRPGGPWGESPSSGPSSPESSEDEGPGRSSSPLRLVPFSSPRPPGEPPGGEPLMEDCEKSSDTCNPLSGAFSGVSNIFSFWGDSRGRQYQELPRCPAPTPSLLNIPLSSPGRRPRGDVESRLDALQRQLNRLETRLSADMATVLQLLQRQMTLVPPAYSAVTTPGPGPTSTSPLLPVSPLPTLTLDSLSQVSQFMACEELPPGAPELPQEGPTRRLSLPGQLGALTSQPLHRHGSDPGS

Row | SMILES | hERG current change (%, negative = inhibition) at 1uM [%]
1 | O=C(O)c1cn(Cc2ccccc2)c2ccc(Cl)cc2c1=O | -84.4
2 | CCN(CC)S(=O)(=O)c1ccc(S(=O)(=O)N2CCN(CCC#N)CC2)cc1 | 8.96
3 | Fc1ccc(CSc2ccc3nnc(-c4ccccn4)n3n2)cc1 | -92.9
4 | Cc1ccc(C(=O)Nc2nc3nc(-c4ccccc4)cc(=O)n3[nH]2)cc1 | 14.5
5 | COc1cccc(C(=O)NC2CC3CCCC(C2)N3S(=O)(=O)c2ccccc2)c1 (centres unmarked) | -8.93
6 | O=C(c1cc2ccccc2oc1=O)N(Cc1cccs1)Cc1ccccc1Cl | 2.42
7 | N=c1c(S(=O)(=O)c2ccc(Cl)cc2)cc2c(=O)n3ccccc3nc2n1Cc1ccco1 | 14
8 | COc1ccc([C@@H]2[C@@H](C(=O)C(C)(C)C)N3N=Cc4ccccc4[C@@H]3C23C(=O)OC(C)(C)OC3=O)cc1OC | -5.04
9 | CC(=O)c1ccc(-c2ccc(C(=O)NC3CC(C)(C)NC(C)(C)C3)o2)cc1 | -71.1
10 | N#Cc1c(N)n(CCc2ccc(F)cc2)c2nc3ccccc3nc12 | 19.9
11 | Cl.O=C1Cc2ccccc2Sc2cc(OCCCN3CCCCC3)ccc21 | -29.1
12 | O=C(CSc1nc2[nH]c(=O)cc(O)c2s1)Nc1cccc(Br)c1 | 18.8
13 | Cc1cccn2c(=O)c3cc(S(=O)(=O)c4ccccc4)c(=N)n(Cc4cccnc4)c3nc12 | -3.7
14 | CN1CCN(S(=O)(=O)c2ccc(N3CCN(C(c4ccccc4)c4ccccc4)CC3)nc2)CC1 | 18.9
15 | O=C(CC(C(=O)O)c1c[nH]c2ccccc12)c1ccccc1 (centres unmarked) | 9.56
16 | COc1ccc(COC(=O)c2ccc(C)c(S(=O)(=O)N3CCOCC3)c2)cc1F | 16
17 | CN(CCc1ccccc1)C1CCCN(S(=O)(=O)c2cccc(F)c2)C1 (centres unmarked) | -2.76
18 | COc1ccccc1NC(=O)C(C)N1CCN(C/C=C/c2ccccc2)CC1 (centres unmarked) | -75.2
19 | CCN1CCN(c2ccc(NC(=O)c3ccc4c(c3)OCO4)cc2)CC1 | -16.7
20 | Cl.O=C(NCCCn1ccnc1)c1ccc(S(=O)(=O)N2CCCCCC2)cc1 | 9.74
21 | O=C1NC(=S)N(c2ccccc2)C(=O)/C1=C/c1ccco1 | 5.88
22 | Cc1sc(-c2ccccn2)nc1OC(=O)c1ccc(F)cc1F | 16.2
23 | Cc1ccc(Nc2nc(N)c([N+](=O)[O-])c(NCc3ccccc3)n2)cc1 | 8.5

Row | SMILES | hERG current change (%, negative = inhibition) at 1uM [%]
24 | CCN(CC(=O)NCc1ccc(Cl)cc1)C(=O)c1ccc2cc(OC)ccc2c1 | 7.72
25 | COc1cccc(NC(=O)CN(C)C(=O)c2ccccc2Sc2ccccc2C#N)c1 | 8.02
26 | O=C(O)c1ccc(CNCc2ccc(Cl)cc2)cc1 | 11.3
27 | FC(F)(F)C(Oc1nc(Nc2ccc(Cl)cc2)nc(N2CCOCC2)n1)C(F)(F)F | 11.9
28 | O=C(CSc1nnc(-c2ccccc2)n1Cc1ccco1)NCc1ccc2c(c1)OCO2 | -22.2
29 | Cc1ccc(C)n1-c1ccc(C(=O)Nc2ccccc2F)cc1 | 10.7
30 | COc1ccc(C2/C=C\CN(C(=O)c3ccc(C)cc3)[C@H](Cc3ccccc3)C(=O)N2Cc2ccc(F)cc2)cc1 (some centres unmarked) | 11.8
31 | CCOc1ccc(C2c3c(oc4cc(C)c(C)cc4c3=O)C(=O)N2CCCN(C)C)cc1OC (centres unmarked) | 4.1
32 | CCN1CCc2nc3ccccc3c(C(=O)Nc3ccc(F)cc3)c2C1 | -81.6
33 | COc1ccc2c(c1OC)C(=O)OC2C1c2c(cc3c(c2OC)OCO3)CCN1C.Cl (centres unmarked) | 9.06
34 | COc1ccc(Cn2nnnc2C(c2ccc3ncccc3c2)N2CCN(C3CCCCC3)CC2)cc1 (centres unmarked) | -79.3
35 | CC(=O)CCC(=O)NCCc1ccccc1F | 5.68
36 | CSCCC(NC(=O)c1cc(C(C)(C)C)oc1C)C(=O)O (centres unmarked) | 15.6
37 | CSc1ccc(NC(=O)NCCCN2CCN(c3ccccc3F)CC2)cc1 | -12.8
38 | O=C(CCN1C(=O)C2C3CCC(C3)C2C1=O)Nc1cccc(Cl)c1 (centres unmarked) | 4.67
39 | CC1CN(S(=O)(=O)c2cccc(C(=O)NCC3COc4ccccc4O3)c2)CC(C)O1 (centres unmarked) | 0.895
40 | O=C(c1cc(-c2ccccc2)on1)N1CCCc2ccccc21 | 8.2
41 | CS(=O)(=O)N1CCN(c2ccccc2NC(=O)c2ccc3c(c2)OCCO3)CC1 | 9.09
42 | COc1ccc(CCNC(=O)C2CCCN(Cc3nc(-c4ccccc4C)oc3C)C2)cc1OC (centres unmarked) | -2.12
43 | CCOc1ncccc1C(=O)Nc1ccc(Cl)c(S(=O)(=O)N2CCCC2)c1 | 2.41
44 | CCn1c(=O)c(CCC(=O)NCC2CCCO2)c(C)c2c(C)nn(-c3ccc(C)cc3)c21 (centres unmarked) | 19.9
45 | Cn1c(CCN2CCCCC2)nc2cc(NS(=O)(=O)c3ccc(Cl)cc3)ccc21 | -59.1
46 | COc1ccc(C(=O)N2CCC(C(=O)Nc3ccc(C)cc3)CC2)cc1 | -31.9

Row | SMILES | hERG current change (%, negative = inhibition) at 1uM [%]
47 | CCOC(=O)C1(CCOc2ccccc2)CCN(Cc2ccc(O)cc2)CC1 | -84.8
48 | CN1CCN(C(=O)/C(C#N)=C/c2ccc(F)cc2)CC1.Cl | 1.43
49 | O=C(Nc1ccccc1N1CCN(C(=O)c2ccccc2)CC1)c1cccc(Cl)c1 | -12.6
50 | Oc1ccccc1N1CCN(Cc2ncc(-c3ccccc3)o2)CC1 | 7
51 | CCOc1ccccc1OCCN1CCC(Cc2ccccc2)CC1.O=C(O)C(=O)O | -53.7
52 | O=C(NCc1ccccc1)C1(C(F)(F)F)C/C(=C\CCO)CCCO1 (centres unmarked) | 14.1
53 | CCCCCn1c(SC(C)C(C)=O)nc2c1c(=O)[nH]c(=O)n2C (centres unmarked) | -91.2
54 | Cl.OCCNc1nc(N2CCN(Cc3ccccc3)CC2)nc2ccccc12 | -28.6
55 | CC(C)Oc1ccc(/C(O)=C2/C(=O)C(=O)N(Cc3cccnc3)C2c2ccco2)cc1 (centres unmarked) | 14.2
56 | O=C(COC(=O)CCN1C(=O)c2ccccc2C1=O)Nc1ccccc1[N+](=O)[O-] | 16.6
57 | Cc1nnc(NC(=O)c2c(F)c(F)c(F)c(F)c2F)s1 | 15.5
58 | Nc1c(Sc2ccccc2)c(=O)[nH]c(=O)n1Cc1ccccc1 | -13.3
59 | Cl.Clc1ccc(SCCOCCN2CCc3ccccc3C2)cc1 | 8.68
60 | COc1ccc(CNC(=O)c2ccccc2C(=O)O)cc1 | 0.458
61 | Cc1ccc(C)c(N(C(=O)CNC(=O)c2ccco2)C(C(=O)NC2CCCCC2)c2ccncc2)c1 (centres unmarked) | 7.2
62 | O=C(CCOc1ccccc1)Nc1ccnn1C1CCN(CCc2ccccc2)CC1 | -51.4
63 | CCN1CCN(P2(=O)C=C(c3ccccc3)OC(c3ccccc3)=C2)CC1 | -86.5
64 | CCCN(CCC)CCCOC(=O)c1ccc(Cl)cc1Cl.Cl | -56.8
65 | Cc1ccc(S(=O)(=O)N2CCCC2C(=O)Nc2nc3c(s2)CCCC3)cc1 (centres unmarked) | 13.2
66 | Cc1cc(Cl)ccc1OCCCC(=O)N1CCOCC1 | -7.13
67 | O=C(c1cn(-c2ccccc2)nc1-c1cccs1)N1CCOCC1 | 4.92
68 | OC1(Cc2cc(-c3ccccc3)no2)CCN(CCCc2ccccc2)CC1 | -55.5
69 | Cc1ccc(-n2cccn2)c([C@@H]2C[C@H]3CN(C)C(=O)[C@]34CCCN24)c1 | -15

Row | SMILES | hERG current change (%, negative = inhibition) at 1uM [%]
70 | Cc1ccc2nc(NCCO)nc(-c3ccccc3)c2c1 | 1.36
71 | O=S(=O)(Nc1nc2ccccc2nc1NCCN1CCOCC1)c1cccc(Cl)c1 | 8.11
72 | O=[N+]([O-])c1ccc(CN2CCC(Cc3ccccc3)CC2)cc1 | -9.62
73 | Cc1nc2ccccc2c(=O)n1NC(=O)/C=C/c1ccccc1 | -0.535
74 | Cc1ccc2nc3c(cc(C(=O)NCCc4ccccc4)c(=N)n3CCN3CCOCC3)c(=O)n2c1 | -82.9
75 | CCn1c(C)[n+](CC)c2ccc(C(=O)N(C)c3ccccc3)cc21.[I-] | 25.5
76 | COc1cc(C(=O)N2CCN(C3CCCCC3)CC2)cc(OC)c1OC.O=C(O)C(=O)O | 14.5
77 | COc1cccc(C2=NOC(C(=O)N3CCN(C(=O)c4ccco4)CC3)C2)c1 (centres unmarked) | -16.3
78 | COC(=O)[C@H](CCSC)NC(=O)Nc1cc(C)ccc1C | 11.7
79 | CCCCN(C)C(=O)C1CCN(CCCc2ccccc2)CC1.O=C(O)C(=O)O | -73.6
80 | CC(C)CCC(CCN1CCCC1)c1ccc2c(c1)OCO2.O=C(O)C(=O)O (centres unmarked) | -83.3
81 | CC1(C(=O)O)COC(c2ccc([N+](=O)[O-])cc2)OC1 (centres unmarked) | 2.26
82 | O=C(Nc1cc(Cl)ccc1N1CCOCC1)c1cc2ccccc2o1 | 8.14
83 | CCOC(=O)C(C)Sc1nc2c(c(=O)[nH]c(=O)n2C)n1Cc1ccc(Cl)cc1 (centres unmarked) | -78.7
84 | CCCc1[nH]n(-c2nc3ccccc3s2)c(=O)c1C=NCCCN(CC)CC | -57.6
85 | CCOc1ccccc1C(=O)NCC(=O)NC(C)c1ccc(-n2ccnc2)cc1 (centres unmarked) | -58.3
86 | Fc1ccc(CN2CCCCCCC2)c(F)c1 | 14.2
87 | CCc1oc(C(=O)O)cc1COC | -4.45
88 | CCN(CC)C(=O)CN1CCC(c2nc3cc(C)c(C)cc3[nH]2)CC1 | 11.1
89 | CC1(c2nnc(Cc3ccccc3)o2)CC(c2ccccc2[N+](=O)[O-])=NO1 (centres unmarked) | 0.886
